Drawing on PubChem BioAssay AID1159606 (Sanford-Burnham Center for Chemical Genomics, 2016), this text covers inhibition for 69 molecules.

The structures appear in SMILES notation. Hit rate of the full screen: of about 360,000 compounds, about 7,300 (2%) were called active. The full list was thinned out, with actives kept by preference. A number with no mark means an inactive call. Cut-off read from the data, not from the text of the source: active = inhibition above about 50%; inactive = the rest.

The nature of this test: blockers of TWEAK-induced Fn14 reporter activity – luciferase reporter cells, uHTS, primary screen (AID 1159606). To be noted: TWEAK-stimulated Fn14 reporter cells, luciferase luminescence, 8 h; at 10 µM; active compounds read high.
With `C=CCOc1cccc(CNn2cn[nH]c2=S)c1`, the inhibition is 22.9%.

With `O=C(c1ccc(F)cc1)N1CCC(n2nnc3ccccc32)CC1`, the inhibition is -5.58%.

For `Cc1noc(C)c1NC(=O)N(C)C[C@@H]1Oc2cc(Br)ccc2S(=O)(=O)N([C@@H](C)CO)C[C@H]1C`, the inhibition was 18.1%.

For `CC(C(=O)O)n1cnc2sc3c(c2c1=O)CCCC3` (centres undefined), the inhibition is -20.1%.

As to `CCOC(=O)C(=Cc1ccccc1OC)C(=O)OCC`, the inhibition was 81.9% (active).

Take `COc1cccc(NS(=O)(=O)c2ccc3[nH]cc(C(=O)NCCCOC(C)C)c(=O)c3c2)c1`: the inhibition was -0.08%.

On to `Cc1c(Cl)c([N+](=O)[O-])nn1CC(=O)NCC1CCCO1` (centres undefined), for which the inhibition is 12.8%.

Turning to `O=C(CSC(=S)N1CCOCC1)c1ccccc1`, the inhibition was 71.9% (active).

`COc1ccc(N(CCC(=O)NCCc2ccccc2)S(=O)(=O)c2ccc(C)cc2C)cc1`: the inhibition was -9.44%.

As to `C(#CCN1CCOCC1)CCCN1CCOCC1`, the inhibition is -1.19%.

`NS(=O)(=O)c1ccc(NC(=O)COC(=O)CCc2c[nH]c3ccccc23)cc1`: the inhibition was -2.39%.

As to `Clc1cccc(Cc2c(-c3cccc(Cl)c3)nc3ccc(Cl)cn23)c1`, the inhibition was -8.97%.

As for `CC(NC(=O)CCCC1CCCCC1)c1ccc(S(N)(=O)=O)cc1` (centres undefined), the inhibition is 11.9%.

`O=C(OCc1nnc(-c2ccccc2)o1)c1cc(=O)[nH]c2ccccc12`: the inhibition was -0.55%.

On to `Cc1ccc(OCC(=O)c2cc(C)n(Cc3ccco3)c2C)c([N+](=O)[O-])n1`, for which the inhibition was 42.9%.

On to `O=C(N/N=C/c1cc([N+](=O)[O-])ccc1O)/C(=C\c1cccs1)NC(=O)c1ccccc1`, for which the inhibition is 5.24%.

As to `COc1ccc(CCNc2cc(N3CCN(C(=O)c4ccccc4OC)CC3)ccc2[N+](=O)[O-])cc1OC`, the inhibition is 94.3% (active).

As to `Cc1cc(C)c(C#N)c(SCC(=O)N(CC(C)C)C2CCS(=O)(=O)C2)n1` (centres undefined), the inhibition is 4.51%.

Regarding `O=C(Oc1ccc(-c2nc(-c3ccccn3)no2)cc1)c1ccccc1`, the inhibition was 92.9% (active).

As to `CCC(NC(=O)c1ccccc1NC(=O)c1ccccc1)C(=O)NNC(=O)CSc1nc2ccccc2o1` (centres undefined), the inhibition is -0.91%.

Regarding `CC1(C(=O)NS(=O)(=O)c2ccccc2)CCN1C(=O)C/C=C/c1ccccc1` (centres undefined), the inhibition was -7.09%.

With `O=c1oc(/C=C/c2ccccc2)nc2ccccc12`, the inhibition was 55.3% (active).

In the case of `O=C(Nc1ccc(NC(=O)c2cccs2)cn1)c1ccco1`, the inhibition was 57.4% (active).

On to `COc1cccc2c(O)cc(=O)n(C)c12`, for which the inhibition was 15.4%.

With `NC(=O)[C@H]1CC2(CC(c3cccc(NC(=O)[C@H]4CCC(=O)N4)c3)=NO2)CN1C(=O)c1ccccc1C(=O)c1ccccc1` (some centres undefined), the inhibition was -12.2%.

On to `COC(=O)c1ccc2nc(-c3cccc(Br)c3)c(Cc3ccccc3C(F)(F)F)n2c1`, for which the inhibition was -11.5%.

On to `Cc1cccc(CN2CCN(C3CN(Cc4cn(Cc5ccccc5F)nn4)S(=O)(=O)C3)CC2)c1` (centres undefined), for which the inhibition is -19.2%.

With `CC1=C(C)CC2C(=O)N(c3cccc4ccccc34)C(=O)C2C1` (centres undefined), the inhibition was 11.9%.

Take `CCCCCn1nnnc1-c1nc2cc3ccccc3cc2[nH]c1=O`: the inhibition is -12.3%.

For `CCN(CC)C(=O)CCC(=O)Nc1ccc(C(=O)OC)cc1`, the inhibition was 0.79%.

Turning to `C(=C\c1ccccc1)/CSc1nnc(-c2cccnc2)n1Cc1ccco1`, the inhibition was -6.4%.

Turning to `CN(C)c1nc(N)nc(CSc2nnnn2-c2cccc3ccccc23)n1`, the inhibition was -0.11%.

As to `c1ccc(CN2CCC(N=C3NN=C(c4ccc5c(c4)OCCO5)CS3)CC2)cc1`, the inhibition was 57.6% (active).

As to `CCCCC(O)C1=C[N+](=O)CC=C1` (centres undefined), the inhibition is 39.5%.

For `O=c1c2c(nc3cc(-c4cccc(Cl)c4)[nH]n13)CCCC2`, the inhibition is 75.5% (active).

Turning to `Cc1cc(SCC(=O)c2ccccc2)nc(SCC(=O)c2ccccc2)n1`, the inhibition was 53.9% (active).

Turning to `O=C(NCC1CCCO1)c1cc2c([nH]c3ccccc32)c(-c2ccc(F)cc2)n1` (centres undefined), the inhibition is 51% (active).

Take `CC(C)(C)OC(=O)C[C@@H]1C/C=C\C[C@@H](CC(=O)NCCO)C(=O)N[C@H](Cc2c[nH]c3ccccc23)COC1=O`: the inhibition was -8.05%.

Turning to `O=C(OC12CC3CC(CC(C3)C1)C2)c1ccc(NCc2cc(O)ccc2O)cc1`, the inhibition was 106% (active).

With `C=CCOC(=O)C1=C(C)NC(C)=C(C(=O)OCC=C)C1c1cccs1`, the inhibition was 20.3%.

For the molecule `CC(C)C(=O)NC(NC(=S)NC1CCS(=O)(=O)C1)C(Cl)(Cl)Cl` (centres undefined), the inhibition is 25.4%.

Regarding `CCOc1ncccc1C(=O)Nc1ccc(S(=O)(=O)Nc2nc(C)cc(C)n2)cc1`, the inhibition was -19.9%.

Consider `C=CCN(CC=C)C(=O)CN1C(=O)c2ccccc2C1=O`, for which the inhibition is 15.1%.

Regarding `COc1ccc(OC)c(/C(C)=N\NC(=O)c2cc3cc(Cl)ccc3n2C)c1`, the inhibition is 5.37%.

With `CC(=O)c1cccc(-c2cnc3c(NC=O)cc(-c4ccccc4Oc4ccccc4)cn23)c1`, the inhibition was 55.7% (active).

`CCC1OC(C2CC2)CC2=C1C(=O)OC(C)(C)O2` (centres undefined): the inhibition was 6.62%.

With `O=C(CCc1ccccc1)Nc1nn[nH]n1`, the inhibition was -6.61%.

With `C[C@H]1COc2cc(N3CCSCC3)ccc2S(=O)(=O)N1`, the inhibition is -13.1%.

For the molecule `NC(=O)Nc1ccccc1C(=O)NCCc1ccccc1`, the inhibition is 11.8%.

For `O=S1(=O)CSCS(=O)(=O)C1`, the inhibition was -11.8%.

Turning to `COc1ccc(-n2c(-c3ccc(Cl)cc3)n[nH]c2=S)c(OC)c1`, the inhibition is 0.97%.

Turning to `CCc1ccccc1OCC(=O)Nc1nnc(C2CC2)s1`, the inhibition is -23.1%.

Consider `CCN(CCn1cccn1)C(=O)CC1C(=O)NCCN1Cc1cccc(OC)c1OC` (centres undefined), for which the inhibition was 68.3% (active).

For `COc1ccc(C(=O)OCC(=O)c2ccc(Cl)s2)c(OC)c1OC`, the inhibition was -38.7%.

`CCOc1ccc(Nc2nc(Cl)nc(N3CCN(c4ccc(OC)cc4)CC3)n2)cc1`: the inhibition was 1.18%.

On to `CC(=O)Nc1ccc(S(=O)(=O)N2CCC(C(=O)N[C@@H](Cc3ccccc3)C(=O)O)CC2)cc1`, for which the inhibition is -3.83%.

In the case of `c1ccc(-c2cc3c(NCC4COc5ccccc5O4)ncnc3s2)cc1` (centres undefined), the inhibition is 77.3% (active).

Regarding `CC(C)CCOc1ccc(C(=O)C[N+]2(C)CCOCC2)cc1`, the inhibition is -7.15%.

Take `COc1ccc(-c2c(C)cc3oc(=O)cc(-c4ccccc4)c3c2C)cc1OC`: the inhibition was -10.1%.

Take `COc1ccc(NC(=O)C2Cc3c(-c4ccc5c(c4)OCO5)ccnc3O2)cn1` (centres undefined): the inhibition is 14.2%.

Turning to `CNC(=O)C(NC(=O)c1ccccc1)=C(C)C`, the inhibition was 4.65%.

With `COc1ccc2occ(C(=O)c3ccc(N=C(C)N(C)C)cc3)c2c1`, the inhibition is -30.2%.

As to `O=S1(=O)CC(N2CCSCC2)CN1Cc1cn(Cc2cccc(Cl)c2)nn1` (centres undefined), the inhibition is 0.68%.

In the case of `CCN1C[C@@H]2[C@@H]3C(=O)N(C)C(=O)[C@@H]3[C@](C)(C1=O)N2C(=O)c1ccccc1`, the inhibition is 11.5%.

For the molecule `Cc1ccc(S(=O)(=O)NCC(C)NS(C)(=O)=O)cc1` (centres undefined), the inhibition was 4.2%.

For the molecule `COc1ccc(CN2C(=O)C(CC(=O)NC3CCCCC3)CC(C(=O)N3CCOCC3)=C2C)cc1` (centres undefined), the inhibition is -7.48%.

`COc1ccc(C(=O)NC2CCCc3c2cnn3-c2cccc(C)c2C)c(OC)n1` (centres undefined): the inhibition is 57.5% (active).

Turning to `COc1ccc(CCc2nc(-c3cccs3)no2)cc1`, the inhibition is -31.5%.

Regarding `CCCn1c(N)c(N(CCOC)C(=O)C2CCCC2)c(=O)[nH]c1=O`, the inhibition was -6.44%.
